In the library only some 5.4% were active in any assay of this set; here they are far more common.
JMJD2C inh: inhibitors of human GASC-1 (JMJD2C) demethylase | inhibition, % at 2.35 µM | 0.069% of 330,000 active | Q9H3R0 | GST-JMJD2C(1-420) H3K9me3 demethylation, DELFIA europium;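 active = more than half of a compound's replicate wells show inhibition beyond 50%, single wells judged on their own value; inconclusive = some, but no more than half, of replicates pass 50% inhibition; inactive = no replicate passes 50% inhibition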;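 also: signal counts dimethyl H3K9 product captured on neutravidin plate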
M18AAP inhibitor: blocks P. falciparum M18 aspartyl aminopeptidase | recombinant PfM18AAP, H-Glu-NHMec fluorogenic cleavage | inhibition, % at 7.35 µM | 1.2% of 290,000 active | AID 1822;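 active = inhibition above the campaign mean inhibition over all tested compounds plus 3 SD, cut at about 28% in these data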
Granule exo inh: blocks lytic granule exocytosis; AID 651702; 0.66% of 360,000 active; TALL-104 LAMP-1 surface exposure, flow cytometry; cells stimulated with thapsigargin and PMA; inhibition, % at 10 µM;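 active = inhibition above about 55%, limit read from the data; inconclusive = no clear call, values can overlap the other calls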
ALR inh: human ALR oxidase inhibition via reduced H2O2; P55789; purified ALR, DTT oxidation, H2O2 HRP-luminol luminescence; inhibition, % (no concentration beside the values); 3.8% of 290,000 active; AID 485317;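 active = mean replicate inhibition above about 79%, with every replicate also reaching it, limit read from the data; inconclusive = only one of the two criteria met; inactive = mean below limit and not every replicate reaching it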
Target sequence (P55789 whole entry, looked up): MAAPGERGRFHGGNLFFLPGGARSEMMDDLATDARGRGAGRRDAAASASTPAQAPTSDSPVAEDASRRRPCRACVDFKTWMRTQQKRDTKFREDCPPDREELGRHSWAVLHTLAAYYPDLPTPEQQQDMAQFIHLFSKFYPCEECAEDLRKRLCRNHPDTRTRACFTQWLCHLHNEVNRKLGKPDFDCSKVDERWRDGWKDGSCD
beta cell repl: MIN6 beta-cell proliferation induction; MIN6 cells proliferation, ATPlite luminescence, 48 h; cells starved in 0.2% serum; 100% = growth in 10% serum; 0.29% of 330,000 active; proliferation, % at 10 µM;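 active = compounds whose signal lies at least 3.5 SD above the mean of all wells on their plate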
SMARCA2 act: increases SMARCA2 function in MMTV reporter cells. MG213 cells, MMTV-luciferase reporter, dexamethasone, overnight. 1% of 370,000 active. activation, % at 9.1 µM; in the data active = activation above about 7.8%
SMARCA2 act conf: confirmation of SMARCA2 (BRM) function activators; shares compounds with SMARCA2 act; MG213 cells, MMTV-luciferase with dexamethasone, luminescence, overnight; MG213 cells expressing E1A, Rb sequestered; DMSO wells 0%, reference activator 100%; activation, % at 9.1 µM; 30% of 3,500 active; AID 652260;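 active = activation above its plate's cutoff, the mean activation of tested wells plus 3 SD, cut at about 7.9% in these data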
VP16 Luc act: GAL4-VP16 reporter activation counter-screen; AID 686939; activation, % at 9.1 µM; 41% of 3,500 active; HEK293 GAL4-VP16 pG5luc reporter, luciferase luminescence; scaled: DMSO wells 0%, SAHA wells 100%; shares compounds with SMARCA2 act;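 active = activation above the solvent-only control well mean plus 3 SD, averaged across control plates, cut at about 5.2% in these data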
Of the large screens only hits and unclear results are named; the others gave an inactive call (follow-up assays come after a bar, where shown).

Cc1cccc(NC(=O)NNS(=O)(=O)c2ccc(F)cc2)c1	none (no result: ALR inh)
Cc1nnc2c(N(C)S(=O)(=O)c3ccccc3)nc3ccccc3n12	SMARCA2 act 8.2 | SMARCA2 act conf 9.0 | VP16 Luc act inactive
COc1cc(/C=C2\Oc3cc(O)ccc3C2=O)ccc1O	ALR inh 97, SMARCA2 act 10 (no result: JMJD2C inh, M18AAP inhibitor) | SMARCA2 act conf 18 | VP16 Luc act 10
CCCCCCOC(=O)c1ccc(N)cc1	SMARCA2 act 8.0 | SMARCA2 act conf inactive | VP16 Luc act 5.8
CCc1nnc(NC(=O)CSc2ccc(-c3nc4ccc(C)cc4[nH]3)cn2)s1	SMARCA2 act 8.7 | SMARCA2 act conf 8.4 | VP16 Luc act 12
Nc1nc(COc2ccc(Cl)cc2)cs1	SMARCA2 act 10 | SMARCA2 act conf inactive | VP16 Luc act inactive
CCOC(=O)N1CCN(C(=O)C[C@H]2C(=O)N(Cc3ccc(OC)cc3)C3=CCCC[C@@]32C(=O)OCC)CC1	none (no result: JMJD2C inh, M18AAP inhibitor, Granule exo inh, ALR inh, beta cell repl)
Cc1ccccc1N(C)C(=O)CN1CCN(c2nc(-c3ccccc3)cs2)CC1	none (no result: JMJD2C inh, M18AAP inhibitor, Granule exo inh, ALR inh, beta cell repl)
COc1ccc(CNS(=O)(=O)c2cc(Br)ccc2Br)c(OC)c1	none (no result: JMJD2C inh, M18AAP inhibitor, Granule exo inh, ALR inh, beta cell repl)
O=C(O)CCS(=O)(=O)c1nc(-c2cccs2)cc(C(F)(F)F)n1	ALR inh 97, SMARCA2 act 13 | SMARCA2 act conf inactive | VP16 Luc act inactive
O=C(NCCC1=CCCCC1)c1ccc([N+](=O)[O-])cc1	SMARCA2 act 9.5 (no result: ALR inh) | SMARCA2 act conf 13 | VP16 Luc act 12
O=C(O)/C=C/C(=O)c1ccc2c(c1)CCc1ccccc1-2	SMARCA2 act 11 (no result: M18AAP inhibitor) | SMARCA2 act conf inactive | VP16 Luc act 6.5
CCC(C)[C@H](N)C(=O)N[C@H]1CCC2C3CC=C4C[C@@H](O)CC[C@]4(C)C3CC[C@@]21C (stereo partly specified)	none (no result: JMJD2C inh, M18AAP inhibitor, ALR inh, beta cell repl)
O=C(NCc1ccccn1)c1nnc(Cc2ccc(Cl)cc2)o1	SMARCA2 act 9.6 (no result: ALR inh) | SMARCA2 act conf inactive | VP16 Luc act inactive
Cc1ccc2nc(-c3ccc(SCC(=O)N4CCc5ccccc54)nc3)[nH]c2c1	SMARCA2 act 9.1 | SMARCA2 act conf 12 | VP16 Luc act 13
CCOC(=O)c1c(C)[nH]c(N=Nc2ccc(OC)cc2)c1C	SMARCA2 act 9.3 | SMARCA2 act conf inactive | VP16 Luc act 7.7
O=C(Cn1ncc(N2CCOCC2)c(Cl)c1=O)c1ccc(Cl)cc1	none
COc1cccc(-c2nc(N3CCC(C)CC3)c3ccccc3n2)c1O	none
CC(C)[C@H](NC(=O)[C@H](Cc1ccccc1)NC(=O)OC(C)(C)C)C(=O)N1CCC2CCN(S(=O)(=O)c3ccccc3)CC21 (stereo partly specified)	none (no result: JMJD2C inh, M18AAP inhibitor, Granule exo inh, ALR inh, beta cell repl)
O=C(NC1=NC2(C=C3CCCCC3n3c(=O)n(-c4ccccc4)c(=O)n32)CN1CC1CC1)c1ccccc1 (stereo unspecified)	none (no result: JMJD2C inh, M18AAP inhibitor, Granule exo inh, ALR inh, beta cell repl)
Cc1nn2cc(-c3ccc(Cl)cc3)nc2s1	SMARCA2 act 8.7 | SMARCA2 act conf inactive | VP16 Luc act 10.3
Nc1[nH]c(C(=O)c2ccccc2)c(-c2ccccc2Cl)c1C(=O)NCCc1c[nH]c2ccccc12	none (no result: JMJD2C inh, M18AAP inhibitor, Granule exo inh, ALR inh, beta cell repl)
CCOc1ccc(NC(=O)C/C(C)=N/NC(=O)c2cnccn2)cc1	SMARCA2 act 8.9 | SMARCA2 act conf inactive | VP16 Luc act inactive
C/C(=N\Nc1ccc(Cl)c(C(=O)O)c1)c1cccs1	none
CCOC(=O)C1=C(C)NC(=O)C(C#N)C1c1ccncc1 (stereo unspecified)	SMARCA2 act 9.8 | SMARCA2 act conf inactive | VP16 Luc act inactive
Nc1nnc(N2CCCCCC2)s1	none
COc1cccc(C2c3[nH]c4ccccc4c3C[C@H]3C(=O)N(C4CC4)CC(=O)N23)c1 (stereo partly specified)	none
Cc1nnc(N/N=C/c2ccccc2F)n1N	none
